IL1B secr inh: inflammasome signaling inhibition, IL-1 beta readout; THP-1 LPS/ATP IL-1B secretion, AlphaLISA, 16 h; stronger effect = lower value; activity change, % at 57.5 µM; 4.7% of 360,000 active; in the data active = activity change below about -50%; inconclusive = mostly about -30% to -49%
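Secreted IL-1B measured by AlphaLISA bead assay after 16 h compound exposure of THP-1 cells; compounds (final up to 57.5 uM) added 1 h before LPS (250 ng/mL) and ATP (1.25 mM) stimulation; lower signal means less secretion.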
DT40 TDP1 no CPT: qHTS for Inhibitors of human tyrosyl-DNA phosphodiesterase 1 (TDP1): qHTS in cells in absence of CPT; Potency, µM (top dose mostly 46.2 µM), for inactives: at the highest dose activity change, negative = growth inhibition, usual class: inhibitors; 15% of 420,000 active; DT40 Tdp1-/- hTDP1 cells, no CPT, ATP luminescence, 48 h; note: potency is the fitted concentration of half-maximal effect; nearly all actives have a fitted effect of over 55% in size
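Growth of hTDP1-complemented DT40 Tdp1-knockout cells is measured by ATP luminescence after at least 48 hr compound exposure at 37 °C, with DMSO substituting for the 20 nM CPT used in the parallel screen.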
DT40 TDP1 CPT: growth inhibition of DT40 Tdp1-/-;hTDP1 cells with camptothecin (screen for TDP1 inhibitors); chicken DT40 Tdp1-/-;hTDP1 cells + 20 nM CPT, ATP luminescence, 48 h; Potency, µM (titrated, usually from 46.2 µM), without a hit: at the top dose activity change, negative = growth inhibition, usual class: inhibitors; 12% of 420,000 active; AID 686979; note: potency is the fitted concentration of half-maximal effect; nearly all actives have a fitted effect of over 55% in size
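Chicken DT40 Tdp1-/- cells stably complemented with human TDP1 were seeded at 400 cells/well in medium containing 20 nM camptothecin, exposed to pin-transferred compounds, and grown at 37 °C for at least 48 hr. Viability was read as ATP luminescence.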
uPA generation: inhibitors of cell surface uPA generation. AID 540303. 0.31% of 330,000 active. Potency, µM (highest dose often 38.3 µM), inactives show at the highest dose activity change, negative = inhibition, hits mostly inhibitors. cell surface uPA generation assay, qHTS; active = well fitted inhibition curve with a large enough effect; inconclusive = small, poorly fitted or top-dose-only effect; inactive = no such curve, though single readings can be large or run the other way; tested in mouse RAW 264.7 cells; note: potency is the fitted concentration of half-maximal effect; nearly all actives have a fitted effect of over 55% in size
HT1080NT lethal: kills 2HG-producing HT-1080-NT fibrosarcoma cells; 1.6% of 360,000 active; HT-1080-NT fibrosarcoma viability, CellTiter-Glo ATP luminescence, 48 h; Potency, µM (titrated, usually from 46.1 µM), inactives show top-dose activity, negative = less viability, most hits filed as cytotoxic;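 note: NT is the 2HG producing partner of a matched IDH1 knockdown line; potency is the fitted concentration of half-maximal effect; 0% = DMSO-treated cells and -100% = media-only wells without cells; nearly all actives have a fitted effect of over 55% in size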
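Compounds were tested in concentration-response format on HT-1080-NT cells for 48 hours at 37 degrees C. Cell viability came from CellTiter-Glo luminescence; curves were classified by r2, response magnitude and activity.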
HT1080 IDH1KD tx: toxicity to HT-1080 IDH1 knockdown cells (counter line). HT-1080 IDH1 knockdown viability, ATP luminescence, 48 h. Potency, µM (series often up to 46.1 µM), for inactives: at the top dose activity, negative = toxicity, usual class: cytotoxic. 2% of 360,000 active. AID 686971;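 note: potency is the fitted concentration of half-maximal effect; 0% = DMSO wells and -100% = cell-free medium wells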
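Luminescent ATP read-out (CellTiter-Glo, 10 min at room temperature) after 48 h compound exposure at 37 °C gave viability of IDH1-knockdown HT-1080 cells. Activity was normalised to DMSO and cell-free wells, then fitted as concentration-response curves.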
An asterisk follows results filed as active; ? = inconclusive; / = not tested or not shown; [ ] = another dose, or the depositor's remark. Shown are actives, neighbours in structure and some others; about 19% of the full set was active somewhere. Unless noted, calls come from the whole dose curve; as a rule, active = well fitted curve in the direction sought with a large enough effect; inconclusive = small, poorly fitted or top-dose-only effect, or another doubt; inactive = no such curve, though single readings can be large; an effect the other way counts as inactive or inconclusive. Unless noted, % is set by controls: 0 for no effect and ±100 for the full control effect.

SMILES	IL1B secr inh	DT40 TDP1 no CPT	DT40 TDP1 CPT	uPA generation	HT1080NT lethal	HT1080 IDH1KD tx
COc1cccc(Cn2c(=O)c(-c3cn(C)c4ccccc34)nc3cnc(N4CCNCC4)nc32)c1	/	20.6µM*	7.31µM*	/	/	/
COCCn1c(C)c(C)c2c(NCCc3ccccc3)ncnc21	4.2	16.4µM*	23.1µM*	-11.6%	3.2%	1.4%
CC(C)C(OC(=O)c1cccc(S(=O)(=O)NCC(F)(F)F)c1)C(=O)NC(N)=O (stereo not given)	-5.8	?	4.3%	-10.1%	-2.6%	-0.1%
CCc1ccc(NC(=O)c2ccc3nc(C(C)C)oc3c2)cc1	/	18.4µM*	?	/	/	/
CCOC(=O)/C(C#N)=C\c1cc(C)n(-c2ccccc2)c1C	-21.0	?	?	-3.0%	17.0%	6.7%
C[C@H](CO)N1C[C@H](C)[C@@H](CN(C)S(=O)(=O)c2cccs2)Oc2c(NS(=O)(=O)c3ccccc3)cccc2C1=O	-6.0	-10.5%	-17.4%	-3.9%	-0.1%	-2.4%
N#C/C(=C\c1ccc(N2CCOCC2)o1)c1nc2ccccc2[nH]1	-21.5	23.1µM*	?	-7.4%	?	?
Cc1ccccc1C(=O)N1CCC(C(=O)N(CC(C)C)c2c(N)n(Cc3ccccc3)c(=O)[nH]c2=O)CC1	-2.3	0.4%	-0.2%	4.4%	5.6%	8.4%
Cc1cc2c(cc1C)-n1nnnc1C(N1CCN(c3ccccn3)CC1)C(c1ccc3c(c1)OCO3)=N2 (stereo not given)	30.8	?	?	/	5.9%	0.6%
CCOc1ccc(CNC(=O)c2ccc3nc(Cc4ccc(OC)cc4)oc3c2)cc1OC	/	13µM*	18.4µM*	/	/	/
Cc1ccc(CN2CC(C(=O)NCCC3=CCCCC3)CC2=O)cc1 (stereo not given)	-2.3	12.2%	-5.8%	-3.0%	9.3%[9.24 µM]	4.7%
O=S(=O)(c1cccc(-c2nc3n(n2)Cc2ccccc2-3)c1)N1CCCC1	-23.1	?	20.6µM*	-0.2%	-5.7%	12.1%
COc1ccc(CNCC(O)COc2ccc3[nH]c(=O)ccc3c2)cc1OC (stereo not given)	/	-2.2%	9.9%	/	/	/
N#Cc1cccc(-c2nc(Nc3ccncc3)c3ccccc3n2)c1	/	2.91µM*	2.59µM*	/	/	/
CCCN(CCC)c1nn2c(=O)c(C(=O)NCc3cc(Br)ccc3OC)cnc2s1	/	-29.4%	-19.0%	/	/	/
O=C(Nc1ccccc1)c1cccc2c(-c3cccnc3)coc12	-16.7	14.6µM*	20.6µM*	/	14.1%	15.4%
COc1ccc(NC(=O)c2sc3nc(-c4cc5ccc(OC)cc5oc4=O)[nH]c(=O)c3c2C)cc1	/	-14.1%	-11.6%	/	/	/
COc1ccc(NC(=O)CCc2nnc3ccc(N4CCC(C)CC4)nn23)cc1	-4.1	?	?	1.1%	9.1%	14.1%
O=C(CSc1nc2ccccc2o1)Nc1nc2c(s1)CCCC2	-10.1	14.6µM*	?	?	?	?
Cc1cc(C)n2c(Nc3ccc4c(c3)OCCO4)c(CC(C)C)nc2n1	48.8	11.6µM*	20.6µM*	/	10.4%	11.6%
CCc1ccc2oc(-c3ccc(NC(=O)c4ccc(OC)c(Br)c4)cc3)nc2c1	/	-25.5%	-15.1%	/	/	/
CC1CCN(CC(O)COC2CC(C)CCC2C(C)C)CC1 (stereo not given)	0.0	16.4µM*	?	?	?	-22.5%
COc1ccc(-n2cc(C(=O)OCc3ccc(Cl)cc3)c3ccccc3c2=O)cc1	/	-1.2%	-7.1%	/	/	/
CC(NC(=O)c1ccc([N+](=O)[O-])cc1[N+](=O)[O-])c1ccc(-c2ccccc2)cc1 (stereo not given)	-0.8	13µM*	13µM*	-0.1%	-9.1%	-21.7%
CC(=O)Nc1ccc(S(=O)(=O)Nc2cc(C)cn(Cc3ccccc3)c2=O)cc1	-2.0	7.31µM*	?	-8.5%	-5.7%	-2.0%
SMILES	IL1B secr inh	DT40 TDP1 no CPT	DT40 TDP1 CPT	uPA generation	HT1080NT lethal	HT1080 IDH1KD tx
O=C(Nc1cccc(Cl)c1)OC1CCCCc2cccnc21 (stereo not given)	-79.7*	?	13µM*	3.2%	-1.0%	-21.6%
COC(=O)[C@]12CCCCC=C1N(Cc1ccc3c(c1)OCO3)C(=O)[C@H](CC(=O)NCC13CC4CC(CC(C4)C1)C3)C2	-4.1	18.4µM*	?	/	?	?
CCC[C@@H](CN1CCC[C@H]1CN1C(N)=NC[C@H]1C(C)C)N1C[C@@H](Cc2ccccc2)N(CCCC2CCCC2)C1=N	-63.5*	16.4µM*	?	0.4%	1.2%	0.8%
O=C(NC(=S)NNC(=O)c1ccccc1O)c1ccco1	22.5	18.4µM*	20.6µM*	-0.9%	?	?
Cc1n[nH]c(=O)c2c(NC(=O)CSc3nc4ccccc4c(=O)n3C(C)C)oc(C)c12	-10.3	?	?	-1.1%	-11.3%	-19.8%
CCOC(=O)[C@H]1[C@H]2COc3ccc(C)cc3[C@@H]2N2C(=O)CN(C)C(=O)[C@@]12C	35.4	-15.9%	-7.8%	-4.1%	17.7%	15.6%
O=C1[C@H]2[C@@H](c3ccc(F)cc3)N3C(=O)N(c4cccc(Br)c4)C(=O)[C@@]3(Cc3ccc(Cl)cc3)[C@H]2C(=O)N1C1CCCCC1	-12.3	?	?	15.3%	11.0%	3.3%
CN(Cc1ccc(Cl)s1)C(=O)CCl	-106.5*	1.84µM*	3.26µM*	-5.9%	20.6µM*	8.2µM*
CCOC(=O)c1cc(C)n(CC2CCC(C(=O)Nc3ccc(OC)c(OC)c3)CC2)c1C (stereo not given)	/	-18.4%	-22.5%	/	/	/
Cc1ccc(-n2nc3c(N4CCC(C(=O)NCCC(C)C)CC4)nnc(C)c3c2C)cc1	/	?	16.4µM*	/	/	/
CCc1ccc(CNC(=O)C(CC)n2ccc3cc(S(=O)(=O)N4CCCCC4)ccc32)cc1 (stereo not given)	/	23.1µM*	?	/	/	/
COC(=O)[C@@]12CCCCN1[C@H](c1ccc(-c3ccc4c(c3)OCO4)cc1)[C@H]1C(=O)N(C)C(=O)[C@H]12	-10.9	23.1µM*	13µM*	1.7%	4.2%	9.7%
Cc1ccc(-c2cnc3n2CCCCC3)cc1	9.3	25.9µM*	?	3.5%	-3.8%	0.0%
CCc1cccc2c(C(=O)CN3C(=O)N(C)C4(CCCCC4)C3=O)c[nH]c12	60.0	8.2µM*	3.26µM*	?	18.4µM*	16.4µM*
COCCn1c(SCC(=O)NC2CCCC2)nnc1C(C)C	2.7	-2.1%	3.9%	-16.6%	25.2%	20.1%
Cc1cccn2c(=O)c3cc(C(=O)NCCCn4ccnc4)n(C)c3nc12	?	?	-13.2%	-6.4%	3.4%	6.3%
COCCn1c(N2CCN(c3ccccc3)CC2)nc2c1c(=O)n(C)c(=O)n2C	60.7	?	-26.3%	-8.6%	12.0%	6.5%
O=c1c(-c2cc(F)cc(F)c2)nc2cnc(N3CCOCC3)nc2n1-c1ccccc1	/	-5.4%	4.8%	/	/	/
CN(CCC#N)C(=S)Nc1ccc(S(=O)(=O)N2CCOCC2)cc1	2.9	0.2%	-27.7%	9.4%	1.1%	1.6%
CCOC(=O)NNc1ccc2nonc2c1[N+](=O)[O-]	-77.1*	2.91µM*	6.51µM*	-10.8%	?	?
